Test results published in PubChem BioAssay (NCATS).
Results filed as inconclusive are left out. Activity calls are given as the source filed them. The call rests on the fitted dose curve; in most records, active means well fitted inhibition curve with a large enough effect; inconclusive means small, poorly fitted or top-dose-only effect; inactive means no such curve, though single readings can be large or run the other way.

Each molecule was assayed on Zika virus NS2B-NS3 protease (unlinked complex) (assay: Primary screen GU Rhodamine qHTS for Zika virus inhibitors: Unlinked NS2B-NS3 protease assay (AID 1347159; further: nearly all actives have a fitted effect of over 60% in size)). Details: Recombinant ZIKV NS2B-NS3 protease, Rhodamine110 substrate fluorescence; series mostly up to 107 µM.
Outline: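 Percent inhibition derives from the 15-min fluorescence change (ex 480, em 540 nm), normalized to no-enzyme and no-inhibitor wells. Reactions contained 25 nM NS2B-NS3 complex and 1.5 microM substrate in 10 mM Tris-HCl pH 8.0.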
Potency means the concentration at half of the fitted maximal effect.

| SMILES | Potency |
| --- | --- |
| CC1(C)CCC(c2ccc(Cl)cc2)=C(CN2CCN(c3ccc(C(=O)NS(=O)(=O)c4ccc(N[C@H](CCN5CCOCC5)CSc5ccccc5)c(S(=O)(=O)C(F)(F)F)c4)cc3)CC2)C1 | 2.24 µM (active) |
| COc1cc2c(cc1-c1c(C)noc1C)ncc1[nH]c(=O)n([C@H](C)c3ccccn3)c12 | inactive |
| Cc1c(C)n(Cc2ccc(-c3ccccc3C(=O)O)cc2)c2ccc(C(=O)N[C@@H](C)c3ccc([N+](=O)[O-])cc3)cc12 | 2.82 µM (active) |
| Cc1cnc(Nc2ccc(F)cc2Cl)nc1-c1c[nH]c(C(=O)N[C@H](CO)c2cccc(Cl)c2)c1 | 39.8 µM (active) |
| CN(C)c1nc(Cc2ccc(NC(=O)c3ccc4ccccc4c3)cc2)nc(Cl)c1CC(=O)O | 28.2 µM (active) |
| COc1cccc(-c2ccc(NC(=O)C3=C(C(=O)O)CCC3)c(F)c2)c1 | 17.8 µM (active) |
| Cc1ccc(NC(=O)C2(c3ccc4c(c3)OC(F)(F)O4)CC2)nc1-c1cccc(C(=O)O)c1 | 17.8 µM (active) |
| COc1ccc2c(OCc3nnc4ccc(-c5ccccc5)nn34)ccnc2c1 | inactive |
| O=C(CCCCCCC(=O)Nc1ccc([C@H]2O[C@@H](CSc3nc(-c4ccccc4)c(-c4ccccc4)o3)C[C@@H](c3ccc(CO)cc3)O2)cc1)NO | 8.91 µM (active) |
| Cc1cc(Nc2nc(N[C@@H](C)c3ccc(F)cc3)c(C#N)cc2F)n[nH]1 | inactive |
| COc1cc2c(Oc3ccc(NC(=O)C4(C(=O)Nc5ccc(F)cc5)CC4)cc3F)ccnc2cc1OCCCN1CCOCC1 | inactive |
| Cn1c(=O)n(-c2ccc(C(C)(C)C#N)cc2)c2c3cc(-c4cnc5ccccc5c4)ccc3ncc21 | inactive |
| O=C(O)c1ccc2c(c1)nc(Nc1cccc(Cl)c1)c1ccncc12 | 39.8 µM (active) |
